# Measurements reported in the supplement of paper PMC9177965.
# Test system: HT29 sg-Ctrl (RNF43 wildtype)
# Experiment: cell viability activity relative to DMSO (negative = inhibition); higher = more viable cells (less growth inhibition)
# Settings: 5 µM; 96 h
# Procedure: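 Broad Repurposing Library primary screen at a single dose of 5 uM. HT29 sg-Ctrl and HT29 RNF43 G659fs CRISPR-edited isogenic cells were seeded at 2500 cells/well in 384-well plates in duplicate and treated for 96 h. Viability was read by CellTiter-Glo and reported as % activity relative to DMSO, with MG132 as the positive control (negative = growth inhibition).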
row,Compound,cell viability activity
1,CN1CC[C@@H](c2c(O)cc(O)c3c(=O)cc(-c4ccccc4Cl)oc23)[C@@H]1CO,-82.7%
2,FC(F)c1nc2ccccc2n1-c1nc(N2CCOCC2)nc(N2CCOCC2)n1,-29.7%
3,CCCCCCCCCCCCCCC[C@@H](O)[C@@H](N)CO,-43.8%
4,Nc1ccc(-c2cccc3c(=O)cc(N4CCOCC4)oc23)cc1,-76.6%
5,Cc1[nH]c2ccccc2c1CCNCc1ccc(/C=C/C(=O)NO)cc1,-96.1%
6,CNC(=O)Nc1ccc(-c2nc(N3CC4CCC(C3)O4)c3cnn(C4CCC5(CC4)OCCO5)c3n2)cc1,-19.4%
7,COC[C@H](NC(=O)c1cnc(C)s1)C(=O)N[C@@H](COC)C(=O)N[C@@H](Cc1ccccc1)C(=O)[C@@]1(C)CO1,-93.6%
8,O=C(CCCCCCNC(=O)c1cnc(N(c2ccccc2)c2ccccc2)nc1)NO,-45.9%
9,Nc1ccccc1NC(=O)c1ccc(CNC(=O)OCc2cccnc2)cc1,-77.2%
10,CCc1cccc(CC)c1NC(=O)N1Cc2[nH]nc(NC(=O)c3ccc(N4CCN(C)CC4)cc3)c2C1,-21.2%
11,COC(=O)Nc1ccc(-c2nc(N3CCOCC3)c3cnn(C4CCN(C(=O)OC)CC4)c3n2)cc1,-38%
12,CCCC[C@H](NC(C)=O)C(=O)N[C@H]1CC(=O)NCCCC[C@@H](C(=O)O)NC(=O)[C@H](Cc2c[nH]c3ccccc23)NC(=O)[C@H](CCCNC(=N)N)NC(=O)[C@@H](Cc2ccccc2)NC(=O)[C@H](Cc2c[nH]cn2)NC1=O,-7.64%
13,CCOc1cc2ncc(C#N)c(Nc3ccc(OCc4ccccn4)c(Cl)c3)c2cc1NC(=O)/C=C/CN(C)C,-30.9%
14,CC(C)n1nc(-c2ccc3oc(N)nc3c2)c2c(N)ncnc21,-52.5%
15,CC[C@H](C)[C@@H]([C@@H](CC(=O)N1CCC[C@H]1[C@H](OC)[C@@H](C)C(=O)N[C@@H](Cc1ccccc1)c1nccs1)OC)N(C)C(=O)[C@@H](NC(=O)[C@H](C(C)C)N(C)C)C(C)C,-43%
16,COc1ccc(S(=O)(=O)Nc2cccnc2Nc2ccc(O)cc2)cc1,-55.9%
17,C[C@@H](Oc1ccc2[nH]nc(/C=C/c3cnn(CCO)c3)c2c1)c1c(Cl)cncc1Cl,-88.8%
18,CCCCCCCCCCCCCCCC[N+](C)(C)Cc1ccccc1,-34.3%
19,C[C@@H](NC(=O)c1ncnc(N)c1Cl)c1ncc(C(=O)Nc2cc(C(F)(F)F)c(Cl)cn2)s1,-29.1%

row,Compound,cell viability activity
1,Nc1ncnc2c1c(-c1cccc(OCc3ccccc3)c1)cn2C1CC(CN2CCC2)C1 (configuration not stated),-61.2%
2,CNCCn1c(=O)c2cc(OC)c(OC)cc2c2cnc3cc4c(cc3c21)OCO4,-86.6%
3,C[C@@H]1CC[C@@]2(NC1)O[C@H]1C[C@H]3[C@@H]4CC=C5C[C@@H](O[C@@H]6O[C@H](CO)[C@@H](O[C@@H]7O[C@@H](C)[C@H](O)[C@@H](O)[C@H]7O)[C@H](O)[C@H]6O[C@@H]6O[C@@H](C)[C@H](O)[C@@H](O)[C@H]6O)CC[C@]5(C)[C@H]4CC[C@]3(C)[C@H]1[C@@H]2C,-86.6%
4,Nc1nc(=O)n([C@H]2C[C@H](O)[C@@H](CO)O2)cc1F,-71%
5,COCC[n+]1c2c(n(Cc3cnccn3)c1C)C(=O)c1ccccc1C2=O,-95.6%
6,CCN(CC)CCCCNc1ncc2cc(-c3c(Cl)cccc3Cl)c(NC(=O)NC(C)(C)C)nc2n1,-33%
7,CCCCC(=O)O[C@H]1CC[C@H]2[C@@H]3CCc4cc(O)ccc4[C@H]3CC[C@]12C,-32.5%
8,Nc1ncnc2c1c(-c1cccc(OCc3ccccc3)c1)cn2C1CC(CN2CCCC2)C1 (configuration not stated),-56.6%
9,N[C@@H](Cn1ccc(=O)n(Cc2ccccc2C(=O)O)c1=O)C(=O)O,-34.1%
10,CCN(CC)CCNC(=O)c1c(C)[nH]c(/C=C2\C(=O)Nc3ccc(F)cc32)c1C,-99.2%
11,Cn1ncc(Cl)c1-c1cc(C(=O)N[C@H](CN)Cc2ccc(F)c(F)c2)oc1Cl,-61.1%
12,c1ccc2c(-c3cnn4cc(-c5ccc(N6CCNCC6)cc5)cnc34)ccnc2c1,-95.7%
13,CCNC(=O)Nc1ccc(-c2nc3c(c(N4CCOC[C@@H]4C)n2)CCN(C2COC2)C3)cc1,-22%
14,C=CCNC1=C2C[C@@H](C)C[C@H](OC)[C@H](O)[C@@H](C)/C=C(\C)[C@H](OC(N)=O)[C@@H](OC)/C=C\C=C(/C)C(=O)NC(=CC1=O)C2=O,-83.4%
15,C/C(=N/Nc1nnc2c(n1)[nH]c1c(C)cccc12)c1ccccn1,-86.8%
16,COc1cc(OC)c(/C=C/S(=O)(=O)Cc2ccc(OC)c(NCC(=O)O)c2)c(OC)c1,-54.8%
17,CC(C)N1CCN(c2ccc(OC[C@@H]3CO[C@@](Cn4cncn4)(c4ccc(Cl)cc4Cl)O3)cc2)CC1,-76%
18,O=C(CCCCCCC(=O)Nc1ccccc1)NO,-84.4%
